Records with an inconclusive call do not appear. The source made the active and inactive calls. Unless noted, the call rests on the fitted dose curve.
What was measured:
[1] = Nuclear factor erythroid 2-related factor 2/antioxidant responsive element (Nrf2/ARE) small molecule agonists: luciferase reporter gene qHTS assay in human keratinocytes (AID 1919969); further: nearly all actives have a fitted effect of over 35% in size
[2] = biological target: Gonadotropin-releasing hormone receptor (Homo sapiens) (UniProt P30968); assay: Human gonadotropin-releasing hormone receptor (GnRHR) small molecule agonists, calcium flux assay in GnRHR-HEK293 cells (AID 1920063); further: nearly all actives have a fitted effect of over 35% in size
Gonadotropin-releasing hormone receptor (Homo sapiens), sequence (P30968 whole entry, looked up): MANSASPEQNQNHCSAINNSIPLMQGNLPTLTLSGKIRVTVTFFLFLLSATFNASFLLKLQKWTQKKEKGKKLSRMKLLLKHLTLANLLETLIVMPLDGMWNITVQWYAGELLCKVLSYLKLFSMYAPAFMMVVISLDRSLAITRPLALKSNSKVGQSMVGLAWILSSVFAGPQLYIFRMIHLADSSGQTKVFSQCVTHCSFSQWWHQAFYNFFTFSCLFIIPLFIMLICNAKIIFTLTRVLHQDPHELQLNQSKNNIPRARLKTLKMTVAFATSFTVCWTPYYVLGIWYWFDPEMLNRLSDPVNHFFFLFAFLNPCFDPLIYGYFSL
Procedure, shortened: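 Agonist mode: compounds at 15 concentrations, in triplicate, went onto calcium dye-loaded GnRHR-HEK293 cells. Intracellular calcium was then followed as 480/540 nm fluorescence at 1 s intervals over 3 min.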

[3] = biological target: KiSS-1 receptor (Homo sapiens) (UniProt Q969F8); assay: Human kisspeptin (KISS1R) small molecule agonists, calcium flux assay in KISS1R-HEK293 cells (AID 1920064; active means well fitted activation curve with a large enough effect in the repeat runs)
KiSS-1 receptor (Homo sapiens), sequence (Q969F8 whole entry, looked up): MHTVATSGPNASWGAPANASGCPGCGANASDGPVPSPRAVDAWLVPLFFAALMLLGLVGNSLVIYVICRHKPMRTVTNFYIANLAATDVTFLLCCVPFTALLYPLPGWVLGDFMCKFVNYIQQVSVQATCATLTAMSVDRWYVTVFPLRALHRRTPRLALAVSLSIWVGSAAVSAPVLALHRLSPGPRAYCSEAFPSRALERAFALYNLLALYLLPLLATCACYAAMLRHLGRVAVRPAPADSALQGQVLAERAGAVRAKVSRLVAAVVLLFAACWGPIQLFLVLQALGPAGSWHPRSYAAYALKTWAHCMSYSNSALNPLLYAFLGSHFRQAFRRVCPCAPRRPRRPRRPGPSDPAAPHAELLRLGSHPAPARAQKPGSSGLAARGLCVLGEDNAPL
Procedure, shortened: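 Agonist mode: intracellular calcium rise tracked at 1 s intervals over 3 min (480/540 nm) immediately after compound addition to dye-loaded KISS1R-HEK293 stable cells. Each compound tested at 15 concentrations in triplicate.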

[4] = p53 small molecule agonists, cell-based qHTS assay with human liver microsomes (AID 1963577)
Procedure, shortened: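 p53RE-bla reporter cells were pre-incubated 5 h at 37 C, then treated with compounds plus human liver microsomes (0.5 mg/mL final) and NADPH (0.5 mg/mL final) for 16 h at 37 C. Beta-lactamase activity was read by LiveBLAzer fluorescence after 2 h at room temperature.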

[5] = p53 small molecule agonists, cell-based qHTS assay with rat liver microsomes (AID 1963578)
Procedure, shortened: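 p53RE-bla cells were exposed to compounds together with rat liver microsomes (0.5 mg/mL final) and NADPH (0.5 mg/mL final) for 16 h at 37 C, then read by LiveBLAzer beta-lactamase fluorescence after 2 h at room temperature.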

[6] = p53 small molecule agonists, cell-based qHTS assay with human liver microsomes: qHTS cell viability counter screen (AID 1963579); further: nearly all actives have a fitted effect of over 45% in size
Procedure, shortened: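 p53RE-bla cells (4,000/well) were pre-incubated 5 h at 37 C, then given compounds in DMSO plus human liver microsomes (0.5 mg/mL final) and NADPH (0.5 mg/mL final) for 16 h at 37 C. Viability was read by CellTiter-Glo luminescence.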

[7] = p53 small molecule agonists, cell-based qHTS assay with rat liver microsomes: qHTS cell viability counter screen (AID 1963580); further: nearly all actives have a fitted effect of over 45% in size
Procedure, shortened: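 Cytotoxicity counter screen: intracellular ATP measured by CellTiter-Glo luminescence in the same wells as the beta-lactamase reporter read, on HCT-116 p53RE-bla cells exposed 16 h at 37 C to compounds with rat liver microsomes and NADPH, each 0.5 mg/mL final.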

[8] = p53 small molecule agonists, cell-based qHTS assay: qHTS cell viability counter screen (AID 1963581); further: nearly all actives have a fitted effect of over 45% in size
Procedure, shortened: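 Counter screen read by CellTiter-Glo luminescence (ATP content, 30 min at room temperature), run in the same wells as the beta-lactamase reporter read. HCT-116 p53RE-bla cells saw compounds for 16 h at 37 C.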

[9] = p53 small molecule agonists, cell-based qHTS assay (AID 1963582; active means well fitted activation curve with a large enough effect in the signal ratio in the repeat runs, not every such curve was filed as active; the % refers to the signal ratio)
Procedure, shortened: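 Read-out is beta-lactamase FRET fluorescence after 2 h at room temperature with LiveBLAzer B/G substrate. p53 response element-bla cells were treated 16 h at 37 C with compounds in DMSO, added 5 h after seeding.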

[10] = biological target: 5-hydroxytryptamine receptor 2A (Homo sapiens) (UniProt P28223); assay: 5-hydroxytryptamine receptor 2A (HTR2A) small molecule antagonists, cell-based qHTS assay (AID 1963586); further: nearly all actives have a fitted effect of over 45% in size
5-hydroxytryptamine receptor 2A (Homo sapiens), sequence (P28223 whole entry, looked up): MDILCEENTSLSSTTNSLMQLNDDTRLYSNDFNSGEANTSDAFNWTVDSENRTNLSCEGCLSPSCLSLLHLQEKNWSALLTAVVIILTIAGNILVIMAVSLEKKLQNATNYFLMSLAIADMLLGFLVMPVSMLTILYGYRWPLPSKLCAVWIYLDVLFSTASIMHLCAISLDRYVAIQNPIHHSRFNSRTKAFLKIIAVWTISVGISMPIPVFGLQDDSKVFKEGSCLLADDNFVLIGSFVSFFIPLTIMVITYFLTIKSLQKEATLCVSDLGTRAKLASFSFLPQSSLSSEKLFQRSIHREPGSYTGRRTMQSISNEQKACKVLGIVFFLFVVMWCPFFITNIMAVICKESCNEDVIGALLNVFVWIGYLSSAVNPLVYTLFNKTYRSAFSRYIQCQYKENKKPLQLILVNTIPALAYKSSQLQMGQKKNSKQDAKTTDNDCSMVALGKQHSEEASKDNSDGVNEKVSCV
Procedure, shortened: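 CHO cells stably expressing human HTR2A were plated for 18 h at 37 C, then loaded with calcium dye for 1 h. Compounds were preincubated 5 min at room temperature before DOI (4 nM solution) was added. Kinetic fluorescence was read for 3 min.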

[11] = biological target: 5-hydroxytryptamine receptor 2A (Homo sapiens) (UniProt P28223); assay: 5-hydroxytryptamine receptor 2A (HTR2A) small molecule agonists, cell-based qHTS assay (AID 1963587); further: nearly all actives have a fitted effect of over 30% in size
Procedure, shortened: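 CHO cells stably expressing human HTR2A, plated 18 h, loaded with calcium dye 1 h at 37 C. Agonist mode: compounds added and intracellular calcium fluorescence recorded kinetically for 2 min at 1 sec intervals.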

[12] = biological target: Muscarinic acetylcholine receptor M1 (Homo sapiens) (UniProt P11229); assay: Cholinergic receptor muscarinic 1 (CHRM1) small molecule antagonists, cell-based qHTS assay (AID 1963588); further: nearly all actives have a fitted effect of over 40% in size
Muscarinic acetylcholine receptor M1 (Homo sapiens), sequence (P11229 whole entry, looked up): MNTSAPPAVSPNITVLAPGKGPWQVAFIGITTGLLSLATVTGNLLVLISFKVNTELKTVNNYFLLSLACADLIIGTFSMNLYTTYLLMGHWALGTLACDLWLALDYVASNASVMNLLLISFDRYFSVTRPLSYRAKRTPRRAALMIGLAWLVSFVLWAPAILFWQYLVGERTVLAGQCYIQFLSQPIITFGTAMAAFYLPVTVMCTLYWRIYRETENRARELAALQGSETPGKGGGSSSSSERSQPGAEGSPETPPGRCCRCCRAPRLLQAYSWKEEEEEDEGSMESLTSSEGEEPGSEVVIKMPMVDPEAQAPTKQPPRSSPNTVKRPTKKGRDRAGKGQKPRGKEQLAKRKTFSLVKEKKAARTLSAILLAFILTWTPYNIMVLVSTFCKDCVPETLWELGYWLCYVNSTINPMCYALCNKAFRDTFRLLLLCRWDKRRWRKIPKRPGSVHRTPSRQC
Procedure, shortened: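 Compounds were tested at 15 concentrations in three independent runs. Dye-loaded CHRM1-CHO cells were exposed 5 min at room temperature before stimulation by acetylcholine added at 50nM. Intracellular calcium was read kinetically on FDSS for 3 min.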

[13] = biological target: Muscarinic acetylcholine receptor M1 (Homo sapiens) (UniProt P11229); assay: Cholinergic receptor muscarinic 1 (CHRM1) small molecule agonists, cell-based qHTS assay (AID 1963589); further: nearly all actives have a fitted effect of over 35% in size
Procedure, shortened: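 Agonist-mode calcium-flux screen: compounds at 15 concentrations, three independent runs, were pin-transferred onto dye-loaded human CHRM1-CHO cells. Fluorescence was then recorded kinetically every second over minutes.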

[14] = cAMP Responsive Elements (CRE) small molecule agonists, cell-based qHTS assay (AID 1963590)
Procedure, shortened: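 Agonist mode: compound added to CRE-bla HEK 293T cells (2,000/well, 18 h after plating) for 3 h at 37 C/5% CO2. Reporter activity detected via FRET beta-lactamase substrate, 2 h room-temperature loading.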

[15] = cAMP Responsive Elements (CRE) small molecule antagonists, cell-based qHTS assay (AID 1963591; active means well fitted inhibition curve with a large enough effect in the signal ratio in the repeat runs, not every such curve was filed as active; the % refers to the signal ratio)
Procedure, shortened: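 Antagonist mode: compounds are added alongside the adenylyl cyclase activator NKH477 (0.25 uM final) to CRE-bla HEK293T cells for 3 h. LiveBLAzer FRET substrate, 2 h at room temperature, reports bla expression.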

[16] = biological target: Beta-2 adrenergic receptor (Homo sapiens) (UniProt P07550); assay: Adrenergic beta2 receptor (ADRB2) small molecule antagonists, cell-based qHTS assay (AID 1963592); further: series mostly up to about 92 µM; nearly all actives have a fitted effect of over 50% in size
Beta-2 adrenergic receptor (Homo sapiens), sequence (P07550 whole entry, looked up): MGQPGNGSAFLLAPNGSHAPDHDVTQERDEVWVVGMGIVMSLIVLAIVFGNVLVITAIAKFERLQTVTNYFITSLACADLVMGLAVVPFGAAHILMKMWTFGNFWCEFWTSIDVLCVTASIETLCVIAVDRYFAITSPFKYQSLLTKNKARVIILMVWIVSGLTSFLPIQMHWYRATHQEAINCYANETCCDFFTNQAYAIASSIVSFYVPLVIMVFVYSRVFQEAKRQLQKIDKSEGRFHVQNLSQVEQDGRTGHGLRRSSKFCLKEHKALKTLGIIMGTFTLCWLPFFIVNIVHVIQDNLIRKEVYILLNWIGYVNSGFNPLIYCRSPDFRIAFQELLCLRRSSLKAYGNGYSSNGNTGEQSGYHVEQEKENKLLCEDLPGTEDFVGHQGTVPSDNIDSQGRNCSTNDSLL
Procedure, shortened: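 Assay format: CHO-ADRB2 cells, 18-20hr seeding at 37C/5% CO2, then compound plus 1nM isoproterenol agonist mix for 0.5hr RT. Homogeneous time-resolved fluorescence cAMP detection after 1hr, expressed as 665/615 nm ratio.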

[17] = biological target: D(2) dopamine receptor (Homo sapiens) (UniProt P14416); assay: Dopamine D2 receptor (DRD2) small molecule agonists, cell-based qHTS assay (AID 1963594); further: nearly all actives have a fitted effect of over 35% in size
D(2) dopamine receptor (Homo sapiens), sequence (P14416 whole entry, looked up): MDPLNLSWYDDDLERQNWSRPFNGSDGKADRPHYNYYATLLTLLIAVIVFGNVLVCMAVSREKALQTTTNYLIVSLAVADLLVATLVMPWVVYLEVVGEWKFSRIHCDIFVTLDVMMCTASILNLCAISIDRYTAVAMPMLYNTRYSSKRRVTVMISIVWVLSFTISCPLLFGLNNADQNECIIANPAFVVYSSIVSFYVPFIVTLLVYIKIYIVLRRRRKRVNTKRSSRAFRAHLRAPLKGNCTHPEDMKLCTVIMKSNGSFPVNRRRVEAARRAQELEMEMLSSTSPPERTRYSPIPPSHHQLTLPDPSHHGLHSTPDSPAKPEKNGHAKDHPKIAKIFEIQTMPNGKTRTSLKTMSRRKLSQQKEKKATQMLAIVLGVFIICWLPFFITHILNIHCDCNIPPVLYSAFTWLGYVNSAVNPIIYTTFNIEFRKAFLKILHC
Procedure, shortened: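 HEK293 cells stably expressing human DRD2, pre-treated with PDE inhibitor Ro20-1724 (0.1 mM final) and compound 10 min at room temperature, then stimulated with NKH477 (200nM […]) for 30 min. cAMP read by HTRF (665/620 nm).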

[18] = biological target: D(2) dopamine receptor (Homo sapiens) (UniProt P14416); assay: Dopamine D2 receptor (DRD2) small molecule antagonists, cell-based qHTS assay (AID 1963595; active means well fitted inhibition curve with a large enough effect in the signal ratio in the repeat runs, with a control signal flat; the % refers to the signal ratio)
Procedure, shortened: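 HTRF cAMP read-out at 665 and 620 nm emission (340 nm excitation). Antagonist mode: compounds were tested against 12 nM quinpirole in DRD2-HEK293 cells, with 200 nM NKH477 raising cAMP and 0.1 mM Ro20-1724 blocking its breakdown.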

[19] = G protein-coupled receptor (GPCR) small molecule agonists, calcium flux assay: HEK293 wild type cell line counter screen (AID 1920065)
Procedure, shortened: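 Calcium flux counter screen: compound added in agonist mode at 15 concentrations in triplicate to dye-loaded parental HEK293 cells. Fluorescence (480/540) read kinetically for 3 min; ATP served as positive control.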

[20] = biological target: Beta-2 adrenergic receptor (Homo sapiens) (UniProt P07550); assay: Adrenergic beta2 receptor (ADRB2) small molecule agonists, cell-based qHTS assay (AID 1963593);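 further: CHO cells stably overexpressing human ADRB2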
Procedure, shortened: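 CHO cells stably over-expressing ADRB2 were plated overnight at 37C, then dosed with compounds plus a stimulation mix containing 100uM IBMX and 25uM Ro-20-1724 for 0.5hr at room temperature. cAMP was measured by HTRF competition, 1hr.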

Measured: Potency

CN(C)CCCNCCCN
not listed: [19] | [20]
inactive: all other assays above

CN1[C@@H]2CC[C@H]1CC(NC(=O)n1c(=O)[nH]c3ccccc31)C2 (stereo partly specified)
not listed: [5] | [6]
inactive: all other assays above

CO[Si](OC)(OC)c1ccccc1
not listed: [7] | [16] | [18]
inactive: all other assays above

CCCCC(CC)CCC(CC(C)C)OS(=O)(=O)O (stereo unspecified)
not listed: [7] | [17] | [19]
inactive: all other assays above

CC1CCC(C(C)C)C(O)C1 (stereo unspecified)
not listed: [4] | [5] | [9] | [12] | [14]
inactive: all other assays above

NS(=O)(=O)c1ccc(N2CCCCS2(=O)=O)cc1
not listed: [8] | [9] | [18] | [19]
inactive: all other assays above

Cc1cccc(Nc2ccccc2C(=O)O)c1C
inactive: [1] | [2] | [3] | [19] | [6] | [7] | [8] | [16] | [17] | [18]

O=Cc1ccc(F)cc1
not listed: [5] | [6] | [12]
inactive: all other assays above

Cc1ccc(S(=O)(=O)O)c(C)c1
not listed: [7] | [8]
inactive: all other assays above

Reference: PubChem BioAssay (Tox21)
